# PubChem BioAssay (NCI)
# The panel holds about 83,000 compounds, 20% with a hit somewhere; the sample as a whole holds those more often.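 Testing used 96-well plates and a 48-hour single-concentration exposure. Example: -40 means 40% of the starting cells died.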 A number with no mark means an inactive call. The source made the active and inactive calls. The calls were made as follows: active = growth percent below 10; inactive = the rest.
# Legend:
# Assay in all cases: NCI-60 one-dose screen, 48 h (100 = growth as untreated, 0 = no growth, -100 = all killed)
# T-47D breast = conditions: 10 µM unless noted
# BT-549 breast = conditions: 10 µM unless noted
# MDA-MB-435 melanoma = conditions: 10 µM unless noted
# SW-620 colon = conditions: 10 µM unless noted
# MCF7 breast = conditions: 10 µM unless noted
# HCT-116 colon = conditions: 10 µM unless noted
# HCC-2998 colon = conditions: 10 µM
# KM12 colon = conditions: 10 µM unless noted
Compound,growth (T-47D breast),growth (BT-549 breast),growth (MDA-MB-435 melanoma),growth (SW-620 colon),growth (MCF7 breast),growth (HCT-116 colon),growth (HCC-2998 colon),growth (KM12 colon)
COc1ccc(OC)c(NC2=C(SCCc3ccccc3)C(=O)c3ccccc3C2=O)c1,70.6%,79.5%,94.7%,94%,69.7%,72.3%,102%,76.7%
Cn1cc(-c2[nH]c3cc(NC(=O)[C@H](N)C4CCCCC4)cc4c3c2C=NNC4=O)cn1,-9.81% (active),-73.7% (active),-33.9% (active),-31.8% (active),-12.1% (active),-76% (active),32.6%,2.52% (active)
CNC(=O)c1cc(Oc2ccc3nc(NC(=O)Nc4ccc(Cl)c(C(F)(F)F)c4)sc3c2)ccn1,-2.44% (active),17.4%,12.9%,21.5%,20.8%,-22% (active),46.6%,29.8%
O=C(O)c1ccc(Nc2ncc3c(n2)-c2ccc(Cl)cc2C(c2c(F)cccc2F)=NC3)cc1,47.5%,57.1%,70.7%,35.4%,49.3%,43.6%,78.5%,28.3%
Cc1cc(Nc2nc(N[C@@H](C)c3ncc(F)cn3)ncc2Cl)n[nH]1,86.5%,65.3%,77.2%,58%,63.1%,62.4%,61.4%,14.7%
COCc1c(-c2ccc(NC(=O)Nc3cc(C(F)(F)F)ccc3F)c(F)c2)c2c(N)ncnn2c1CN1CCOCC1,-27% (active),-39.5% (active),-68.8% (active),-0.244% (active),-22.9% (active),-1.82% (active),-52.1% (active),-37.2% (active)
CSc1nc2ncncc2[nH]1,93.8%,110%,91.9%,106%,94.4%,84.8%,108%,116%
O=C(Nc1ccc(C(=O)Nc2ccc(C3=NCCCN3)cc2)cc1)Nc1ccc(C2=NCCCN2)cc1,45.2%,76.1%,103%,101%,70.8%,63.9%,101%,88.9%
COc1ccc(-c2nocc2-c2cc(OC)c(OC)c(OC)c2)cc1,39.6%,48.5%,-54.4% (active),21.4%,24.3%,6.36% (active),13.4%,12.4%
CO[C@H]1C[C@@H]2CC[C@@H](C)[C@@](O)(O2)C(=O)C(=O)N2CCCC[C@H]2C(=O)O[C@H]([C@H](C)C[C@@H]2CC[C@@H](O)[C@H](OC)C2)CC(=O)[C@H](C)/C=C(\C)[C@@H](O)[C@@H](OC)C(=O)[C@H](C)C[C@H](C)\C=C/C=C/C=C/1C,-5.21% (active),20.3%,36.9%,51.3%,7.85% (active),39.5%,58.6%,42.8%
O=C(CNc1nc(-c2ccc(Cl)cc2)cs1)Nc1ccc(-c2nc3ccccc3s2)cc1,56.1%,107%,104%,99.9%,29.9%,95.5%,97.5%,99%
CO[C@H]1C[C@@H]2CC[C@@H](C)[C@@](O)(O2)C(=O)C(=O)N2CCCC[C@H]2C(=O)O[C@H]([C@H](C)C[C@@H]2CC[C@@H](OCCO)[C@H](OC)C2)CC(=O)[C@H](C)/C=C(\C)[C@@H](O)[C@H](OC)C(=O)[C@H](C)C[C@H](C)\C=C/C=C/C=C/1C,7.51% (active),42.3%,56.4%,53.7%,35.8%,64.3%,66%,55.3%
Cc1cccc(NC(=O)[C@@H]2c3ccccc3C(=O)N(c3ccc(Cl)cc3)[C@H]2c2ccc(Cl)cc2)n1,41.6%,63.3%,46.6%,40.6%,40.9%,26.2%,50.6%,34.5%
O=C(Nc1nc2cccc(-c3ccc(CN4CCS(=O)(=O)CC4)cc3)n2n1)C1CC1,80.4%,53.6%,91.3%,30.1%,16.7%,44.3%,79.2%,31.7%
CCCc1cc2cc(-n3nc(C)c4c3CC(C)(C)CC4=O)cc(NC3CCC(O)CC3)c2c(=O)[nH]1 (stereo unspecified),38.2%,29.2%,20.8%,24.9%,25.4%,11.3%,24.7%,4.71% (active)
Nc1c(Cl)cccc1[N+](=O)[O-],110%,114%,105%,94.6%,99.1%,112%,105%,107%
C=C1C[C@H](O)[C@H](Br)C(C)(C)[C@@]12CCC(C)=C(Cl)C2,28.7%,26.4%,9.73% (active),29.8%,16.3%,9.9% (active),42.3%,13.7%
CCc1nc2cc(/C=C/C(=O)NO)ccc2c(=O)n1CCc1ccc(OC)cc1,-2.1% (active),55.1%,7.73% (active),5.44% (active),10.5%,1.28% (active),48%,23.7%
Cc1ccccc1N1C(c2ccccc2)=NNC12C=CC(=O)C=C2Cl (stereo unspecified),117%,106%,112%,119%,98%,103%,102%,110%
CCOC(=O)Sc1ncnc2nc[nH]c12,34.7%,50.7%,33.3%,68.5%,18.7%,31.2%,26.4%,59.3%
C=CC(=O)Nc1cc(Nc2nccc(-c3cn(C)c4ccccc34)n2)c(OC)cc1N(C)CCN(C)C,-60.8% (active),-39.7% (active),-93.9% (active),-63.7% (active),-61.3% (active),-79.8% (active),-86.4% (active),-47.7% (active)
Cn1c(=O)c(F)c(Nc2ccc(I)cc2F)c2c(=O)n(C[C@@H](O)CO)cnc21,63.7%,60.6%,44.3%,21.6%,83.8%,9.17% (active),-37.7% (active),19.9%
COc1cnc2c(c1)C(=O)c1c-2n(CCCN2CCOCC2)c(=O)c2cc(Cl)ccc12,10%,43.6%,47.5%,21.3%,10.4%,8.51% (active),53.6%,32.7%
COC(=O)CC[C@@H](C)[C@H]1CC[C@H]2C3CC[C@@H]4C[C@@H]5CC[C@]4(C)[C@@]3(O5)[C@H](Br)[C@@H](Br)[C@]12C (stereo partly specified),73.7%,102%,93.8%,102%,87.7%,74.2%,94.8%,99.8%
Cc1cc2c(-c3nc4ccccn4c3Nc3cccc4ccccc34)c(O)c(O)cc2c(O)c1-c1c(C)cc2c(-c3nc4ccccn4c3Nc3cccc4ccccc34)c(O)c(O)cc2c1O,15.5%,27.9%,21.6%,23.9%,14.7%,-5.99% (active),41.8%,20.1%
COc1ccc2c(CCCC(c3ccccc3)c3ccccc3)c3[n+](cc2c1OC)CCc1cc2c(cc1-3)OCO2,-15.6% (active),-65.6% (active),-90.7% (active),0.287% (active),-3.37% (active),-33.9% (active),-81.9% (active),-65% (active)
NS(=O)(=O)c1ccc(CCN2C(=O)/C(=C\c3ccc(Cl)cc3)C=C2c2ccc3ccccc3c2)cc1,71.8%,95.1%,97%,106%,90.6%,89.5%,94.8%,93%
